NPR1 antag = blocks ANP-stimulated signaling of human Npr1 receptor; HEK293 hNpr1 GloSensor cGMP, ANP-stimulated luminescence; Potency, µM (doses to about 46.3 µM), without a hit: at the top dose activity change, negative = inhibition, usual class: inhibitors; actives 1.6% (n = 76,000); calls by dose curve; further: nearly all actives have a fitted effect of over 60% in size
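HEK293 cells stably expressing human Npr1 and cGMP GloSensor pGS-40F, loaded 2 h with 2% GloSensor reagent, given compound 30 min at room temperature. Luminescence read before and 20 min after 0.1 nM hNppA.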
Luciferase inh = inhibitors of firefly (Photinus pyralis) luciferase. AID 1347043. P08659. purified P. pyralis luciferase, luminescence, biochemical. actives 2.5% (n = 76,000). Potency, µM (top dose mostly 115 µM), hits mostly inhibitors; further: nearly all actives have a fitted effect of over 65% in size
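Luminescence read by CCD imaging after purified firefly luciferase (10nM final) was added to substrate buffer holding 10uM D-luciferin and 10uM ATP, pH 7.5, pre-dosed with compound.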
NIH3T3 tox = cytotoxic compounds in NIH 3T3 cells; NIH 3T3 viability, CellTiter-Glo ATP luminescence, 48-72 h; actives 4.3% (n = 94,000); AID 1345082; Potency, µM (top dose mostly 96.7 µM), without a hit: top-dose activity change, negative = cytotoxicity, hits mostly inhibitors; further: nearly all actives have a fitted effect of over 55% in size
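Cells were seeded at 400 per well, treated with pin-transferred compound, and kept 48 or 72 hr at 37 °C before CellTiter-Glo addition and luminescence imaging of cellular ATP.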
GPT2 inh = blocks human glutamate pyruvate transaminase 2; Recombinant GPT2, coupled pyruvate oxidase/HRP Amplex Red fluorescence; Potency, µM (highest dose often 57.7 µM), for inactives: at the highest dose activity change, negative = inhibition, actives largely listed as inhibitors; actives 0.25% (n = 100,000); AID 1671188; further: nearly all actives have a fitted effect of over 60% in size
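Fluorescence read-out: pyruvate from GPT2 turnover coupled to pyruvate oxidase, HRP and Amplex Red (0.2mM ThPP, 0.2U/mL PO and HRP, 50uM Amplex final). Substrates 250uM a-KG, 2mM L-alanine; enzyme 10ng/uL; 30 min RT.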
HEK cytotox = kills HEK 293 cells. HEK 293 viability, ATP luminescence (CellTiter-Glo), 48-72 h. actives 6.6% (n = 94,000). AID 1345083. Potency, µM (highest dose often 115 µM), for the others: at the highest dose activity change, negative = cytotoxicity, most hits filed as inhibitors; further: nearly all actives have a fitted effect of over 60% in size
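Viability of HEK 293 cells, plated at 250 cells/well, was judged by cellular ATP after compound treatment for 48 or 72 hr. Luminescence was imaged 10 min after CellTiter-Glo addition at room temperature.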
* = called active by the depositor; i = inactive; ? = inconclusive; nt = no result shown; [ ] = another dose, or the depositor's remark. Sampled rows, rich in hits. Any-hit rate of the full collection: about 10%. Unless noted, the call rests on the fitted dose curve; in most records, active means well fitted curve in the direction sought with a large enough effect; inconclusive means small, poorly fitted or top-dose-only effect, or another doubt; inactive means no such curve, though single readings can be large; an effect the other way counts as inactive or inconclusive. On the % scale 0 is the no-effect control and ±100 the full control effect; potency means the concentration at half of the fitted maximal effect.

SMILES | NPR1 antag | Luciferase inh | NIH3T3 tox | GPT2 inh | HEK cytotox
Clc1ccc(-c2cnc([C@@H]3COCCN3Cc3cnc[nH]3)[nH]2)cc1 | 3%[70.6 µM] | i | -18%[138 µM] | 1%[88.5 µM] | -22%[172 µM]
CN(Cc1ccccc1)Cc1nc2c(n1Cc1ccccc1)C(=O)N(Cc1ccccc1F)CCN2 | 0% | i | ? | i | 40µM*
O=C(N[C@H]1CCN2C(=O)c3cc(-c4cccc(C(F)(F)F)c4)ccc3NC(=O)[C@@H]2C1)c1ccncc1 | -2% | i | ? | 3% | 40µM*
Cc1csc(NC(=O)c2cnc3c(c2)N(C(=O)CCc2ccccc2)CCC3)n1 | -1%[70.6 µM] | i | 89µM* | -26%[88.5 µM] | ?
Cc1ccc(S(=O)(=O)Nc2nc3c(s2)C[C@]2(C)CC[C@@H]4[C@H](OC(=O)[C@H]4C)[C@H]2[C@@H]3C)cc1 | -2% | ? | -23% | -2% | -21%
COc1ccc(CN[C@H]2C[C@H]3C(=O)NC[C@@H](CCC(=O)N4CCCCC4)N3C2)cc1 | -4%[70.6 µM] | i | -5%[138 µM] | 4%[88.5 µM] | -15%[172 µM]
O=C(NCCc1ccc(F)cc1)C1CCCN(c2nccc(Nc3ccccc3F)n2)C1 (centres undefined) | nt | nt | 28µM* | i | ?
NC(=O)C1(C(=O)N2CCC3(CCCN(CCCc4ccccc4)C3=O)C2)CC1 (centres undefined) | 0% | i | -8% | i[11.5 µM] | -8%
Clc1ccc(C2Cn3nnc(-c4noc(C5CCCC5)n4)c3CO2)cc1 (centres undefined) | -22% | i | -12% | i | ?
O=c1cc(N2CCOCC2)oc2c(NCC3CCOCC3)nccc12 | 1%[70.6 µM] | i | 28µM* | 4%[88.5 µM] | -9%[172 µM]
COc1ccccc1Nc1ccnc(N2CCC[C@H]2C(=O)NCCc2ccccc2F)n1 | nt | nt | -19% | i | ?
COc1ccc(Nc2ccnc(N3CCCC(C(=O)NCC4CC4)C3)n2)cc1 (centres undefined) | nt | nt | ? | -5% | ?
OC1(CNC2CCN(Cc3cc(F)cc(F)c3)CC2)CNCCOC1 (centres undefined) | 2% | i | -3% | 0% | -29%
Cc1nn(-c2ccccc2)c2c1C(C(C)C)N(C1CCN(C(=O)c3cccc(Cl)c3)CC1)C2=O (centres undefined) | nt | nt | ? | nt | 18µM*
O=C(Cc1ccccc1)N1CCC(O)(c2csc(CN3CCc4ccccc4C3)n2)CC1 | ? | i | -25% | 0% | ?
CCOc1ccccc1CN1C[C@@H](CO)[C@H](c2nc(C)no2)C1 | 2% | i | -18% | i | -14%
COc1ccccc1-c1cccc(CN2CCCC(C(=O)NCCCc3ccccc3)C2)c1 (centres undefined) | nt | nt | 35µM* | 1% | ?
CC(=O)NC[C@@H]1C=C(C)[C@H](Cc2nc3ccccc3n2C)C[C@H]1C(C)C | ? | i | 79µM* | 1%[88.5 µM] | 35µM*
CN1C[C@H](C(=O)N2CCN(c3ccccn3)CC2)C[C@H]1c1cccc(C(F)(F)F)c1 | -28%[70.6 µM] | i | ? | -11%[88.5 µM] | 89µM*
O=C(NCc1ccc(Cl)cc1)c1ccc2nnc(Cc3ccc(Cl)cc3)n2c1 | nt | nt | 32µM* | i | 45µM*
CC(C)N1CCC2(CC1)CN(C(=O)C1(c3ccccc3)CC1)Cc1ccccc1O2 | nt | nt | ? | 0% | ?
Cc1noc(-c2cn(C3CCN(C(=O)c4ccc(C(C)(C)C)cc4)CC3)nn2)n1 | -2% | i | -25% | -2% | ?
Cc1cccc(C)c1OC1CN(c2cc(C3CC(O)C3)nc(N)n2)C1 (centres undefined) | -7% | i | -21% | 4% | 35µM*
Cc1cccc(OCC(=O)N2CCC(Cc3nc(-c4cnccn4)no3)CC2)c1 | -3% | i | ? | -9% | -23%
O=C(NCc1cccs1)c1ccc2c(c1)n(Cc1cccc(F)c1)c(=O)c1ccnn12 | -2% | i | ? | 1% | ?
CN1CCC(Cn2ccc3c(N4CCOCC4)nc(-c4cccc5[nH]ccc45)cc32)CC1 | 0%[70.6 µM] | i | 35µM* | 3%[88.5 µM] | 63µM*
Cc1cc(C)cc(C(=O)N2CCCN(C)c3ccccc32)c1 | -1% | i | ? | i | 40µM*
COc1ccc(C(=O)NC2CCN(c3cc(-c4ccccc4)[nH]n3)CC2)c(OC)c1 | -5% | i | ? | i | 79µM*
Cc1cccc(-n2nc(C)c(CCC(=O)N3CCOCC3)c2Oc2ccccc2C)c1 | -12% | i | ? | i | ?

Source: PubChem BioAssay
